Consider 40 compounds from ChEMBL document CHEMBL1157539, “Thousands of chemical starting points for antimalarial lead identification” (Nature, 2010).

The test system of the first experiment is Plasmodium falciparum. Kind of experiment: GSK_TCMDC: Inhibition of Plasmodium falciparum Dd2 in whole red blood cells, using parasite LDH activity as an index of growth. Test compounds present at 2uM. Format: functional.
For `CC(=O)Nc1ccc(CN(Cc2ccc(F)cc2)Cc2cccc(Oc3ccccc3)c2)cc1`, the Inhibition (commonly the share of the control response that was lost under treatment) worked out at 82%.

Consider `CCCCCCN(C(=O)OCc1ccccc1)C1CCN(C(=O)OC(C)(C)C)CC1C(=O)OCC` (stereo not given), for which the Inhibition was determined as 96%.

`CC(C)NCc1ccc(-c2cccc(-c3nc4ccccc4[nH]3)c2)cc1.O=C(O)C(F)(F)F` gave an Inhibition of 34%.

Turning to `CC(C)(C)OC(=O)/C=C(\C(=O)OCc1ccc([N+](=O)[O-])cc1)c1csc(NC(c2ccccc2)(c2ccccc2)c2ccccc2)n1`, the Inhibition was 97%.

As for `Cc1ccc(S(=O)(=O)NC(=N)NC(N)=O)cc1`, the Inhibition amounted to 2%.

Compound `CCOC(=O)c1ccc(NC(=O)NNC(=O)c2ccc(CCN3CCC(c4nc(COCC(F)(F)F)c(-c5ccc(F)cc5)o4)CC3)cc2)cc1` came in with an Inhibition of 67%.

Regarding `CC1CCCN(C(=O)C(C)Nc2cc(Cl)ccc2N2CCOCC2)C1` (stereo not given), the Inhibition was found to be 96%.

As for `Cc1cc(=O)c(-c2ccc(Oc3ccc(C(F)(F)F)cc3)cc2)c(C)n1O`, the Inhibition was 78%.

`COC(=O)C(c1ccc(NC(=O)[C@H](CC(C)C)NC(=O)OC(C)(C)C)cc1)c1ccc(NC(=O)[C@H](CC(C)C)NC(=O)OC(C)(C)C)cc1` came in with an Inhibition of 42%.

For the compound `Cl.O=C(CNC1=NCCN1)Nc1ccc(NC(=O)Nc2ccc(NC(=O)CNC3=NCCN3)cc2)cc1`, the Inhibition is listed as 75%.

As to `FC(F)(F)c1ccc2[nH]c(-c3cccc(-c4ccc(CNCC5CCCO5)cc4)c3)nc2c1.O=C(O)C(F)(F)F` (stereo not given), the Inhibition came to 99%.

Compound `Cc1cc(N)nc2ccc(-c3ccc(CN)cc3)cc12` had an Inhibition of 93%.

With `COc1ccc(CC(=O)NC2CCN(c3ccnc4cc(Cl)ccc34)C2)cc1.O=C(O)C(F)(F)F` (stereo not given), the Inhibition was 88%.

Compound `N#CN1CC[C@@H](NS(=O)(=O)Cc2ccc(Cl)c(Cl)c2)C1` registered an Inhibition of 94%.

`COc1cccc(C(=O)NCCOc2ccccc2)c1Oc1ccccc1` gave an Inhibition of 98%.

`COc1ccc(C2CCN(CCCCNC(=O)c3ccc(NC(=O)c4ccc(Cl)cc4)cc3)CC2)c(C)c1.Cl` showed an Inhibition of 35%.

`O=C(Nc1ccc(-c2nc3ccccc3[nH]2)cc1)C1CCCN(CC2CC2)C1` (stereo not given) had an Inhibition of 8%.

In turn, `CCCCNc1cc(NCCCC)c2c(n1)[nH]c1ccccc12` showed an Inhibition of 94%.

In turn, `O=C(Nc1ccsc1)Nc1cccc(-c2ccc(-c3nc4cc(C(F)(F)F)ccc4[nH]3)cc2)c1` yielded an Inhibition of 36%.

`CN1CCN(Cc2ccc(-c3ccc4c(Nc5ccc(F)cc5Cl)ccnc4c3)o2)CC1` showed an Inhibition of 100%.

For `COC(=O)c1ccc2nc(-c3ccc(C(=O)NCc4ccc(Cl)c(Cl)c4)cc3)[nH]c2c1`, the Inhibition amounted to 3%.

The compound `NC1=NC(c2ccccc2)(c2ccccc2)C(=O)N1CCCCc1ccccn1` registered an Inhibition of 56%.

`COc1ccc(CC(=O)Nc2ccc(Nc3nc(C)cc(N(C)C)n3)cc2)cc1`: the Inhibition turned out to be 31%.

Turning to `COc1cccc(OC)c1CN1CCC(N(C)CCCCCCCCN2CCC(OC(=O)Nc3ccccc3-c3ccccc3)CC2)CC1`, the Inhibition stood at 100%.

In the case of `CCOc1cc(Cc2cnc(N)nc2N)cc(OCC)c1OCC`, the Inhibition stood at 0%.

`CCc1cc(NC(=O)Nc2ccnc3ccccc23)ccc1OC.Cl`: the Inhibition is on record as 24%.

Compound `Cc1n[nH]c2cc(Nc3ccnc(Nc4cccc(CN5CCOCC5)c4)n3)ccc12` gave an Inhibition of 0%.

Regarding `COc1ccc(-c2nc(NC(=O)CS(=O)(=O)c3ccc(F)cc3)sc2C)cc1`, the Inhibition is recorded as 99%.

Compound `Cc1cccc2nc(-c3ccc(-c4ccc(CN5CCN(c6cnccn6)CC5)cc4)s3)[nH]c12.O=C(O)C(F)(F)F` came in with an Inhibition of 42%.

For `Cc1[nH]c(C)c(-c2ccc(OCc3cccc(C(F)(F)F)c3)nc2)c(=O)c1Br`, the Inhibition is recorded as 97%.

`Cc1c(F)cc(C(=O)NC2CC2)cc1-c1ccc2c(cnn2S(=O)(=O)c2ccc(F)c(F)c2)c1` came in with an Inhibition of 76%.

For `O=S(=O)(Nc1ccc(CCN2CCC(N3CCCCC3)CC2)cc1)c1ccccc1C(F)(F)F`, the Inhibition is given as 8%.

As to `O=C(O)C(F)(F)F.Oc1ccc(CCNc2nc(NCc3ccccc3-c3ccc(C(F)(F)F)cc3)nc(N3CCCNCC3)n2)cc1`, the Inhibition came to 2%.

`CC(=O)N/N=C/[C@H](CCc1ccccc1)NC(=O)[C@H](CC(C)C)NC(=O)c1cccc(OCCN2CCOCC2)c1` came in with an Inhibition of 78%.

For the compound `COc1ccc(-c2ccc(NC(=O)c3ccc(C#N)cc3)cc2)cc1CN1CCCC1.O=C(O)C(F)(F)F`, the Inhibition is given as 51%.

Compound `Cl.N#Cc1ccc(-c2ccc(C(=O)Nc3ccc4c(c3)CCN(C3CCC3)CC4)nc2)cn1` came in with an Inhibition of 15%.

Turning to `COc1cc(Nc2nccc(N3CCC(NC(=O)c4cccc(NC(C)=O)c4)C3)n2)cc(OC)c1OC` (stereo not given), the Inhibition worked out at 68%.

`O=C(Nc1cccc(CN2CCCN(Cc3ccccc3)CC2)c1)c1ccc(Cl)c(Cl)c1.O=C(O)C(F)(F)F` came in with an Inhibition of 16%.

In turn, `CC(C)(C)c1ccc(CNC(=O)/C=C/c2ccc(-c3nc4cc(C(C)(C)C)ccc4[nH]3)cc2)cc1` had an Inhibition of 66%.

Take `Cc1c(C(=O)C2CC2CN2CCC(N3CCCCC3)CC2)sc2ccccc12` (stereo not given): the Inhibition amounted to 19%.

A further experiment deals with HepG2. Description: GSK_TCMDC: Percent inhibition of human HepG2 cell line. Test compounds present at 10uM. Format: functional.
Regarding `CC(=O)Nc1ccc(CN(Cc2ccc(F)cc2)Cc2cccc(Oc3ccccc3)c2)cc1`, the Inhibition stood at 0%.

Turning to `CCCCCCN(C(=O)OCc1ccccc1)C1CCN(C(=O)OC(C)(C)C)CC1C(=O)OCC` (stereo not given), the Inhibition worked out at 9%.

In turn, `CC(C)NCc1ccc(-c2cccc(-c3nc4ccccc4[nH]3)c2)cc1.O=C(O)C(F)(F)F` had an Inhibition of 21%.

In turn, `CC(C)(C)OC(=O)/C=C(\C(=O)OCc1ccc([N+](=O)[O-])cc1)c1csc(NC(c2ccccc2)(c2ccccc2)c2ccccc2)n1` returned an Inhibition of 2%.

Compound `Cc1ccc(S(=O)(=O)NC(=N)NC(N)=O)cc1` returned an Inhibition of 26%.

In turn, `CCOC(=O)c1ccc(NC(=O)NNC(=O)c2ccc(CCN3CCC(c4nc(COCC(F)(F)F)c(-c5ccc(F)cc5)o4)CC3)cc2)cc1` gave an Inhibition of 10%.

`CC1CCCN(C(=O)C(C)Nc2cc(Cl)ccc2N2CCOCC2)C1` (stereo not given): the Inhibition stood at 0%.

`Cc1cc(=O)c(-c2ccc(Oc3ccc(C(F)(F)F)cc3)cc2)c(C)n1O` came in with an Inhibition of 18%.

In turn, `COC(=O)C(c1ccc(NC(=O)[C@H](CC(C)C)NC(=O)OC(C)(C)C)cc1)c1ccc(NC(=O)[C@H](CC(C)C)NC(=O)OC(C)(C)C)cc1` displayed an Inhibition of 0%.

In turn, `Cl.O=C(CNC1=NCCN1)Nc1ccc(NC(=O)Nc2ccc(NC(=O)CNC3=NCCN3)cc2)cc1` came in with an Inhibition of 0%.

`FC(F)(F)c1ccc2[nH]c(-c3cccc(-c4ccc(CNCC5CCCO5)cc4)c3)nc2c1.O=C(O)C(F)(F)F` (stereo not given): the Inhibition was determined as 29%.

In turn, `Cc1cc(N)nc2ccc(-c3ccc(CN)cc3)cc12` had an Inhibition of 4%.

Consider `COc1ccc(CC(=O)NC2CCN(c3ccnc4cc(Cl)ccc34)C2)cc1.O=C(O)C(F)(F)F` (stereo not given), for which the Inhibition was determined as 0%.

For the compound `N#CN1CC[C@@H](NS(=O)(=O)Cc2ccc(Cl)c(Cl)c2)C1`, the Inhibition was found to be 13%.

On to `COc1cccc(C(=O)NCCOc2ccccc2)c1Oc1ccccc1`, for which the Inhibition stood at 14%.

`COc1ccc(C2CCN(CCCCNC(=O)c3ccc(NC(=O)c4ccc(Cl)cc4)cc3)CC2)c(C)c1.Cl` came in with an Inhibition of 22%.

Turning to `O=C(Nc1ccc(-c2nc3ccccc3[nH]2)cc1)C1CCCN(CC2CC2)C1` (stereo not given), the Inhibition amounted to 6%.

As to `CCCCNc1cc(NCCCC)c2c(n1)[nH]c1ccccc12`, the Inhibition amounted to 13%.

Compound `O=C(Nc1ccsc1)Nc1cccc(-c2ccc(-c3nc4cc(C(F)(F)F)ccc4[nH]3)cc2)c1` came in with an Inhibition of 45%.

Consider `CN1CCN(Cc2ccc(-c3ccc4c(Nc5ccc(F)cc5Cl)ccnc4c3)o2)CC1`, for which the Inhibition was determined as 8%.

With `COC(=O)c1ccc2nc(-c3ccc(C(=O)NCc4ccc(Cl)c(Cl)c4)cc3)[nH]c2c1`, the Inhibition is recorded as 1%.

Consider `NC1=NC(c2ccccc2)(c2ccccc2)C(=O)N1CCCCc1ccccn1`, for which the Inhibition came to 10%.

In turn, `COc1ccc(CC(=O)Nc2ccc(Nc3nc(C)cc(N(C)C)n3)cc2)cc1` gave an Inhibition of 17%.

`COc1cccc(OC)c1CN1CCC(N(C)CCCCCCCCN2CCC(OC(=O)Nc3ccccc3-c3ccccc3)CC2)CC1` displayed an Inhibition of 100%.

The compound `CCOc1cc(Cc2cnc(N)nc2N)cc(OCC)c1OCC` returned an Inhibition of 0%.

In the case of `CCc1cc(NC(=O)Nc2ccnc3ccccc23)ccc1OC.Cl`, the Inhibition is 0%.

`Cc1n[nH]c2cc(Nc3ccnc(Nc4cccc(CN5CCOCC5)c4)n3)ccc12` had an Inhibition of 33%.

As for `COc1ccc(-c2nc(NC(=O)CS(=O)(=O)c3ccc(F)cc3)sc2C)cc1`, the Inhibition was found to be 20%.

In the case of `Cc1cccc2nc(-c3ccc(-c4ccc(CN5CCN(c6cnccn6)CC5)cc4)s3)[nH]c12.O=C(O)C(F)(F)F`, the Inhibition is 11%.

`Cc1[nH]c(C)c(-c2ccc(OCc3cccc(C(F)(F)F)c3)nc2)c(=O)c1Br` displayed an Inhibition of 37%.

`Cc1c(F)cc(C(=O)NC2CC2)cc1-c1ccc2c(cnn2S(=O)(=O)c2ccc(F)c(F)c2)c1` displayed an Inhibition of 49%.

In turn, `O=S(=O)(Nc1ccc(CCN2CCC(N3CCCCC3)CC2)cc1)c1ccccc1C(F)(F)F` registered an Inhibition of 9%.

For `O=C(O)C(F)(F)F.Oc1ccc(CCNc2nc(NCc3ccccc3-c3ccc(C(F)(F)F)cc3)nc(N3CCCNCC3)n2)cc1`, the Inhibition came out at 12%.

`CC(=O)N/N=C/[C@H](CCc1ccccc1)NC(=O)[C@H](CC(C)C)NC(=O)c1cccc(OCCN2CCOCC2)c1` came in with an Inhibition of 13%.

For `COc1ccc(-c2ccc(NC(=O)c3ccc(C#N)cc3)cc2)cc1CN1CCCC1.O=C(O)C(F)(F)F`, the Inhibition is 40%.

In the case of `Cl.N#Cc1ccc(-c2ccc(C(=O)Nc3ccc4c(c3)CCN(C3CCC3)CC4)nc2)cn1`, the Inhibition is 24%.

`COc1cc(Nc2nccc(N3CCC(NC(=O)c4cccc(NC(C)=O)c4)C3)n2)cc(OC)c1OC` (stereo not given) came in with an Inhibition of 9%.

As for `O=C(Nc1cccc(CN2CCCN(Cc3ccccc3)CC2)c1)c1ccc(Cl)c(Cl)c1.O=C(O)C(F)(F)F`, the Inhibition amounted to 23%.

In turn, `CC(C)(C)c1ccc(CNC(=O)/C=C/c2ccc(-c3nc4cc(C(C)(C)C)ccc4[nH]3)cc2)cc1` returned an Inhibition of 35%.

Consider `Cc1c(C(=O)C2CC2CN2CCC(N3CCCCC3)CC2)sc2ccccc12` (stereo not given), for which the Inhibition came out at 35%.
